The test system of this test is PPARg:RXRa 270nM:90nM, anti-RXR (NR concentration 270 nM, RXRa partner concentration 90 nM). As to the kind of experiment: PBM binding z-score (relative to random genomic background probes); higher = stronger binding; sequences stand for … in GC…GCGATTGACAGCGTAGAATGAAGG
The method in brief:
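Scanned fluorescence from custom Agilent 4×180K protein-binding microarrays was regression-normalized. Binding z-scores use random background probes as reference. Ligand-free nuclear receptor dimers were incubated on the arrays for 1 h and detected with antibodies against each partner (one per run).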
The sequence AGAATGAGGTTAAGTTCAGGGAAACAGAATACAT yielded a PBM binding z-score of 3.89.

CCTACTGGACCAAGGTCATTGATCAGTCAAAGCA: the PBM binding z-score amounted to 2.77.

ATCTCTAGGTTAAGATAGTTCAGTGAATGCAAAT registered a PBM binding z-score of 1.66.

In turn, CAAACTAGTTCAAGAGGTCAAAGTCCGCTTCCCG displayed a PBM binding z-score of 5.47.

With CCTACTGGGCCATTCAGAGGTCAATGATCATATG, the PBM binding z-score was determined as 3.02.

AGAATGGGGTTACCAAAGATCAGGGAAACGCTTG had a PBM binding z-score of 4.32.

On to ATCGAAAGGTCCAAGGTGAGTATACCCACCCGAA, for which the PBM binding z-score was determined as 0.802.

Consider ACTCGGATGACAAAGGTCAGAGCTACGCCAGTGA, for which the PBM binding z-score is 5.37.

In the case of AGTCAAAGTTCATCTAGGTAACATAAGATATGCT, the PBM binding z-score was 6.54.

As to CCTAGTTGGTCAAGGTCACACCCGCTATAGGTAC, the PBM binding z-score came out at 3.27.

On to TCTAGTTGGTCACGGAGGTCACAAACGACGGGTA, for which the PBM binding z-score came out at 3.83.

AGAATGAGGTTAAACGTAGATCAGGGAAGAAAGT gave a PBM binding z-score of 4.04.

In turn, ACTTACGGCTCAACGAGGTTATAGCACGCGTATA returned a PBM binding z-score of -0.0206.

Sequence AATACAGGGTGACTAGGCCAGAGTAGGTACGAAT gave a PBM binding z-score of 2.06.

Turning to GCTGCTAGTTCAACTGATGGTCAGCTAAAGCTCG, the PBM binding z-score is -0.212.

As for TAGCCTAGGTCATTCAGGGGCCAGCATAGAAAGC, the PBM binding z-score was found to be 2.62.

TTGCCTAGGTCATTGGGCCAGTATAGTACGCATC came in with a PBM binding z-score of 3.63.

With AGAATGAGATTACCAAAGATCAGGGAAACGCTTG, the PBM binding z-score was -0.216.

Consider ATCGAAAGGTCGACCAGGTGAGTATACACCGTTT, for which the PBM binding z-score was 3.34.

Take CCTTACGGGTTACTCCAGGTTATAGCATCGGAGT: the PBM binding z-score turned out to be 0.711.

The sequence TCTGCTAGGTCAACGTTGGTCAGCTAATCTGCTA yielded a PBM binding z-score of 3.4.

For ATATGTAGGATAGCTGGGGTCATTCAGACTAGGC, the PBM binding z-score turned out to be 3.01.
